We go through one compound from PubChem BioAssay AID2284163 (EPA ToxCast).

Calls of active or inactive are those of the source. How the source made its calls: active means hit-call score of the fitted dose curve at least 0.9, where 1 is the maximum; inactive means score below 0.9.

Oxytocin receptor (Homo sapiens), sequence (P30559 whole entry, looked up): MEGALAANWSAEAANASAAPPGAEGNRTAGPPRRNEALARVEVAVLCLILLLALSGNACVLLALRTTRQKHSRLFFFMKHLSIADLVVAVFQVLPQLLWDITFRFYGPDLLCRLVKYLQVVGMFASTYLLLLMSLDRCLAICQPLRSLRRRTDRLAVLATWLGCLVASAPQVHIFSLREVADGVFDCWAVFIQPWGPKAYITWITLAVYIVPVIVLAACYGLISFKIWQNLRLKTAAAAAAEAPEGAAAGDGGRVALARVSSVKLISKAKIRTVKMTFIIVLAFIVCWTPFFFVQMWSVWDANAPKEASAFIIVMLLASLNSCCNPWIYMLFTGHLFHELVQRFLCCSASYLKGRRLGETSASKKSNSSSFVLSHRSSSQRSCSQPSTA

The target of the assay is Oxytocin receptor (Homo sapiens) (UniProt P30559). Kind of assay: ERF_FR_GPCR_hOXTR: Eurofins (ERF) G Protein-Coupled Receptor (GPCR) Radioligand Binding LeadHunter Assay for human Vasopressin / Oxytocin Receptor OT Agonism. The procedure:
ERF_FR_GPCR_hOXTR is a biochemical, single-readout assay that uses extracted gene-proteins in a cell-free assay. Measurements were taken 2 hour after chemical dosing in a 96-well plate. See OT Human Vasopressin / Oxytocin GPCR Binding (Agonist Radioligand) Assay, Cerep.ERF_FR_GPCR_hOXTR is an assay component calculated from the ERF_FR_GPCR_hOXTR assay. It is designed to measure radioligand binding using a type of binding reporter as detected by scintillation counting with radiometry technology.Data from the assay component ERF_FR_GPCR_hOXTR was analyzed at the assay endpoint, ERF_FR_GPCR_hOXTR, in the positive analysis fitting direction relative to DMSO as the negative control and baseline of activity. Using a type of binding reporter, gain-of-signal activity can be used to understand changes in binding as they relate to gene OXTR. To generalize the intended target to other relatable targets, this assay endpoint is annotated to the gpcr intended target family, where the subfamily is vasopressin and oxytocin.
Human cells are incubated for 60 minutes at room temprature with [3H] Oxytocin ligand (0.8 nM) and OXYTOCIN as control inhibitor. Test Sample Requirements: Minimum for 1) Screen: 60 ul of 10 mM stock -OR- 1 mg (pre-weighed) for 10 uM final testing. 2) Dose Response: 90 ul of 10 mM stock -OR- 1 mg (pre-weighed) for a top concentration at 10 uM.
In the case of `CCCCC[C@H](O)CC(=O)CCc1ccc(O)c(OC)c1`, the outcome was inactive.
